As usually defined, the AC50 is the concentration giving half of the maximal activity seen.

Structures can show the parent of a compound that is named as a salt.

From publication PMC6792352, “Limited Chemical Structural Diversity Found to Modulate Thyroid Hormone Receptor in the Tox21 Chemical Library” (Environmental Health Perspectives, 2019) come the findings set out here.

This assay relates to thyroid hormone receptor (endogenous TRα and TRβ). Details: species or system GH3-TRE-Luc (rat pituitary); GH3-TRE-Luc luciferase reporter, antagonist mode against 1 nM T3, loss of signal, qHTS. The note with it: read-out: Average AC50 (uM) GH3-TRE-Antag, antagonist mode, 1 nM T3, no GH3 cytotoxicity hit.
With `CCCOc1ccc(C(=O)OCCN(CC)CC)cc1N` [Proparacaine hydrochloride], the AC50 was over 50 µM.

As for `O=C(O)Cc1ccccc1Nc1c(Cl)cccc1Cl` [Diclofenac sodium], the AC50 was over 50 µM.

In the case of `N=c1c[n+](N2CCOCC2)[n-]o1` [3-Morpholinosydnonimine hydrochloride], the AC50 came out at 52.1 µM.

Take `CC(C)CCOC(=O)/C=C/c1ccccc1` [3-Methylbutyl cinnamate]: the AC50 came out at 81.8 µM.

Consider `CCCCOC(=O)c1ccc(N)cc1` [Butyl 4-aminobenzoate], for which the concentration at half-maximal activity (AC50) was 21.8 µM.

For `CCCCOCCOC(=O)c1ccccc1C(=O)OCCOCCCC` [Bis(2-butoxyethyl) phthalate], the AC50 worked out at 67.1 µM.

Take `CCN(CC)CCO[C@H]1CC[C@@]2(C)C(=CC[C@@H]3[C@@H]2CC[C@]2(C)C(=O)CC[C@@H]32)C1` [3beta-(2-Diethylaminoethoxy)androst-5-en-17-one hydrochloride]: the AC50 came to 22.5 µM.

Turning to `CCc1ccc(CCOc2ccc(CC3SC(=O)NC3=O)cc2)nc1` (centres unmarked) [Pioglitazone hydrochloride], the AC50 is over 50 µM.

On to `COc1cccc(N(C)C(=S)Oc2ccc3c(c2)CCCC3)n1` [Liranaftate], for which the AC50 stood at 39.9 µM.

For the compound `Cn1cnc2c(F)c(Nc3ccc(Br)cc3Cl)c(C(=O)NOCCO)cc21` [Selumetinib], the AC50 is 12.5 µM.

`CC[N+](CC)(CC)CCOc1ccc(/C=C/c2ccccc2)cc1` [Stilonium iodide]: the AC50 was 27 µM.

Turning to `CN1CCN2c3ncccc3Cc3ccccc3C2C1` (centres unmarked) [Mirtazapine], the AC50 worked out at 15.4 µM.

In the case of `CC(C)(C)NCC(O)COc1ccc(NC(=O)NC2CCCCC2)cc1` (centres unmarked) [Talinolol], the concentration at half-maximal activity (AC50) was 26.4 µM.

For the compound `O=C(CCCCCCCCC#CI)Oc1ccccc1` [Phenyl 11-iodo-10-undecynoate], the AC50 worked out at 21.5 µM.

For the compound `Cc1oc(C)c(C(=O)Nc2ccccc2)c1C` [Methfuroxam], the AC50 amounted to 23.1 µM.

As to `Oc1c(Cl)ccc(Cl)c1Cl` [2,3,6-Trichlorophenol], the AC50 is over 90 µM.

Take `CCN(CC)CCNC(C(=O)OCCC(C)C)c1ccccc1` (centres unmarked) [Camylofin]: the half-maximal activity concentration (AC50) is over 50 µM.

Take `CCn1c2ccccc2c2cc(N)ccc21` [3-Amino-9-ethylcarbazole hydrochloride]: the AC50 was 46.6 µM.

In the case of `CCCCNc1ccc(C(=O)OCCN(CC)CC)cc1` [Depolipon], the AC50 was 21 µM.

Consider `COc1ccccc1NC(=O)c1cc2ccccc2cc1O` [3-Hydroxy-2-naphthoic o-anisidide], for which the AC50 was found to be 10.4 µM.

In the case of `CC1(C)N=C(N)N=C(N)N1c1ccc(Cl)cc1` [Cycloguanil hydrochloride], the AC50 was determined as 28.6 µM.

Consider `CC(C)[C@@H](C)/C=C/[C@@H](C)[C@H]1CC[C@H]2/C(=C/C=C3\C[C@@H](O)CC[C@@H]3C)CCC[C@]12C` [Dihydrotachysterol], for which the AC50 turned out to be 26.8 µM.

For the compound `CN1CCCN=C1COC(=O)C(O)(c1ccccc1)C1CCCCC1` (centres unmarked) [Oxyphencyclimine hydrochloride], the AC50 amounted to 43.3 µM.

As to `CCO[Si](CC(C)C)(OCC)OCC` [Triethoxy(2-methylpropyl)silane], the AC50 is 66.1 µM.

Turning to `Cc1cc(Nc2ccccc2C(=O)O)ccc1Cl` [2-[(4-Chloro-3-methylphenyl)amino]benzoic acid], the AC50 worked out at 16.1 µM.

For the compound `Nc1ccc2cc3ccccc3cc2c1` [2-Aminoanthracene], the AC50 turned out to be 3.18 µM.

With `CC(C)(C)c1ccc2c(S(=O)(=O)O)c(C(C)(C)C)ccc2c1` [Sodium dibunate], the AC50 was over 50 µM.

As to `CCCOC(=O)c1ccc(N)cc1` [Risocaine], the AC50 was found to be 44.3 µM.

For the compound `Oc1ccc(C(=C(Cl)Cl)c2ccc(O)cc2)cc1` [Bis(4-hydroxyphenyl)-2,2-dichloroethylene], the AC50 turned out to be 38.4 µM.
